In PubChem BioAssay (NCI) one finds growth data, which are given here for seven compounds.

About 83,000 compounds went through this panel and 20% of them were active in at least one assay; those are over-represented in the sample as a whole.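 Each cell line was grown in a 96-well plate and treated with one concentration of compound for 48 hours. Values below 10 were considered active.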 Active and inactive are the calls of the source.

Some test systems named below: EKVX NSCLC; SN12C renal; UO-31 renal; TK-10 renal; ACHN renal; CAKI-1 renal; A498 renal; CCRF-CEM leukemia; MOLT-4 leukemia; SR leukemia; RPMI-8226 leukemia; OVCAR-8 ovarian; OVCAR-5 ovarian; OVCAR-4 ovarian; SK-OV-3 ovarian; IGROV1 ovarian; OVCAR-3 ovarian; HS 578T breast; NCI/ADR-RES ovarian; T-47D breast.
What all share (test): NCI-60 one-dose screen, 48 h (100 = growth as untreated, 0 = no growth, -100 = all killed)
Conditions in all cases: 10 µM unless noted

Consider `NS(=O)(=O)c1ccc(Nc2nc(SCC(=O)c3ccc(Cl)cc3)nc3ccccc23)cc1`, for which the growth with EKVX NSCLC is 90.6% (inactive); in the assay with SN12C renal, 88.1% (inactive); with UO-31 renal, 82.3% (inactive); with TK-10 renal, 153% (inactive); in the assay with ACHN renal, 89% (inactive); in the assay with CAKI-1 renal, 74.5% (inactive). Further, the growth with A498 renal is 74.8% (inactive); in the assay with CCRF-CEM leukemia, 92.4% (inactive); in the assay on MOLT-4 leukemia, 91.3% (inactive); with SR leukemia, 79.6% (inactive); with RPMI-8226 leukemia, 83.6% (inactive); in the assay with OVCAR-8 ovarian, 95.6% (inactive). Besides, the growth was 100% (inactive) in the assay on OVCAR-5 ovarian; 91.3% (inactive) in the assay on OVCAR-4 ovarian; 110% (inactive) in the assay with SK-OV-3 ovarian; 82.8% (inactive) with IGROV1 ovarian; 102% (inactive) with OVCAR-3 ovarian; 92.2% (inactive) with HS 578T breast. In addition, the growth in the assay with NCI/ADR-RES ovarian was 105% (inactive); in the assay on T-47D breast, 77.6% (inactive).
Take `CCCC(=O)NC(c1cccnc1)c1cc(C)c2cccnc2c1O` (stereo not given): the growth in the assay with EKVX NSCLC was 31.5% (inactive); with SN12C renal it was 45.7% (inactive); with UO-31 renal it was 26.6% (inactive); with TK-10 renal, 45.5% (inactive); in the assay on ACHN renal, 20.2% (inactive); in the assay with CAKI-1 renal, 28% (inactive). Further, the growth in the assay on A498 renal was 63.1% (inactive); with CCRF-CEM leukemia it was 20.7% (inactive); with MOLT-4 leukemia it was 18.8% (inactive); in the assay on SR leukemia, 22.3% (inactive); in the assay on RPMI-8226 leukemia, 53.5% (inactive); in the assay on OVCAR-8 ovarian it was 14% (inactive). In addition, the growth with OVCAR-5 ovarian was 53.6% (inactive); with OVCAR-4 ovarian, 29.7% (inactive); in the assay on SK-OV-3 ovarian it was 43.4% (inactive); with IGROV1 ovarian it was 30.6% (inactive); with OVCAR-3 ovarian, -0.275% (active); in the assay with HS 578T breast, 71.8% (inactive). The growth was 23.7% (inactive) with NCI/ADR-RES ovarian and 29.7% (inactive) with T-47D breast.
In the case of `COc1ccc(/C=C/C(=O)c2ccc(NC(=O)CSc3nnc(-c4ccc5nc(-c6ccc(Cl)cc6)[nH]c5c4)o3)cc2)cc1`, the growth in the assay with EKVX NSCLC was 103% (inactive); in the assay with SN12C renal, 93.4% (inactive); in the assay on UO-31 renal it was 87.5% (inactive); in the assay with TK-10 renal it was 136% (inactive); in the assay with ACHN renal, 102% (inactive); in the assay with CAKI-1 renal, 97.4% (inactive). For the same compound, the growth in the assay on A498 renal was 111% (inactive); in the assay on CCRF-CEM leukemia, 59.9% (inactive); in the assay with MOLT-4 leukemia, 64.4% (inactive); with SR leukemia it was 80.5% (inactive); with RPMI-8226 leukemia it was 64.4% (inactive); in the assay with OVCAR-8 ovarian it was 79.5% (inactive). The growth in the assay on OVCAR-5 ovarian was 107% (inactive); with OVCAR-4 ovarian, 103% (inactive); in the assay with SK-OV-3 ovarian it was 106% (inactive); in the assay on IGROV1 ovarian, 95.3% (inactive); in the assay with OVCAR-3 ovarian, 111% (inactive); in the assay on HS 578T breast it was 94.7% (inactive). In addition, the growth in the assay with NCI/ADR-RES ovarian is 107% (inactive); in the assay on T-47D breast it was 78% (inactive).
For the compound `N#Cc1c(-c2ccc(Cl)cc2)nc(SCc2ccc(F)cc2)nc1N1CCNCC1`, the growth in the assay with EKVX NSCLC is 73.7% (inactive); in the assay with SN12C renal, 52.2% (inactive); in the assay on UO-31 renal it was 51.3% (inactive); in the assay with TK-10 renal it was 92.7% (inactive); in the assay with ACHN renal, 36% (inactive); in the assay on CAKI-1 renal, 49.8% (inactive). The growth in the assay with A498 renal was 65% (inactive); in the assay on CCRF-CEM leukemia, 37% (inactive); in the assay with MOLT-4 leukemia, 7.99% (active); in the assay on SR leukemia, -48.5% (active); in the assay on RPMI-8226 leukemia it was -36.9% (active); in the assay on OVCAR-8 ovarian it was 38.6% (inactive). Besides, the growth with OVCAR-5 ovarian was 86% (inactive); in the assay with OVCAR-4 ovarian, 78.7% (inactive); in the assay on SK-OV-3 ovarian, 117% (inactive); with IGROV1 ovarian, 39.1% (inactive); in the assay with OVCAR-3 ovarian, 37.9% (inactive); in the assay on HS 578T breast, 83.3% (inactive). In addition, the figures for the growth in the assay on NCI/ADR-RES ovarian and with T-47D breast were 51.2% (inactive) and 71.3% (inactive), respectively.
Turning to `O=C(CSc1nc2sc3c(c2c(=O)n1-c1ccc(Cl)cc1)CCCC3)N/N=C/c1ccc(F)cc1`, the growth was 90.3% (inactive) with EKVX NSCLC; 97.1% (inactive) in the assay with SN12C renal; 83.2% (inactive) in the assay on UO-31 renal; 125% (inactive) in the assay with TK-10 renal; 108% (inactive) in the assay on ACHN renal; 98% (inactive) in the assay with CAKI-1 renal. The growth in the assay with A498 renal was 96.8% (inactive); with CCRF-CEM leukemia, 65.9% (inactive); in the assay with MOLT-4 leukemia it was 69.3% (inactive); with SR leukemia, 39.6% (inactive); in the assay with RPMI-8226 leukemia, 97.2% (inactive); with OVCAR-8 ovarian, 96.7% (inactive). Further, the growth was 106% (inactive) with OVCAR-5 ovarian; 89.8% (inactive) with OVCAR-4 ovarian; 116% (inactive) with SK-OV-3 ovarian; 104% (inactive) in the assay on IGROV1 ovarian; 133% (inactive) in the assay with OVCAR-3 ovarian; 115% (inactive) in the assay on HS 578T breast. In addition, the growth was 104% (inactive) in the assay with NCI/ADR-RES ovarian and 109% (inactive) with T-47D breast.
For the compound `CCN1CCN(/C(=N\c2sc(-c3ccccc3)nc2-c2ccccc2)c2ccccc2)CC1`, the growth in the assay with EKVX NSCLC is 78.8% (inactive); in the assay on SN12C renal it was 76.2% (inactive); with UO-31 renal, 64.5% (inactive); in the assay on TK-10 renal, 94.1% (inactive); in the assay with ACHN renal, 88.8% (inactive); in the assay with CAKI-1 renal, 65.3% (inactive). Besides, the growth in the assay on A498 renal was 113% (inactive); in the assay with CCRF-CEM leukemia, 68.1% (inactive); in the assay with MOLT-4 leukemia it was 60.7% (inactive); in the assay with SR leukemia, 52.8% (inactive); in the assay on RPMI-8226 leukemia, 57.7% (inactive); with OVCAR-8 ovarian it was 97.1% (inactive). The growth with OVCAR-5 ovarian was 91.8% (inactive); with OVCAR-4 ovarian, 31.8% (inactive); in the assay with SK-OV-3 ovarian it was 99.5% (inactive); in the assay with IGROV1 ovarian, 92.9% (inactive); with OVCAR-3 ovarian, 87.2% (inactive); in the assay with HS 578T breast it was 92.2% (inactive). For the same compound, the growth in the assay with NCI/ADR-RES ovarian was 82.1% (inactive); in the assay on T-47D breast, 63.7% (inactive).
As for `Cc1ccc(/C=C/c2nn3c(-c4ccco4)nnc3s2)cc1C`, the growth in the assay on EKVX NSCLC is 82.8% (inactive); in the assay on SN12C renal, 90.8% (inactive); with UO-31 renal it was 80.8% (inactive); in the assay on TK-10 renal, 116% (inactive); with ACHN renal it was 102% (inactive); with CAKI-1 renal it was 90.8% (inactive). For the same compound, the growth in the assay on A498 renal was 87% (inactive); in the assay with CCRF-CEM leukemia, 104% (inactive); in the assay with MOLT-4 leukemia, 97.8% (inactive); with SR leukemia, 90.1% (inactive); in the assay with RPMI-8226 leukemia it was 109% (inactive); in the assay with OVCAR-8 ovarian it was 88.7% (inactive). The growth was 107% (inactive) in the assay with OVCAR-5 ovarian; 101% (inactive) in the assay with OVCAR-4 ovarian; 116% (inactive) in the assay on SK-OV-3 ovarian; 97.5% (inactive) in the assay with IGROV1 ovarian; 114% (inactive) with OVCAR-3 ovarian; 102% (inactive) in the assay with HS 578T breast. The growth was 108% (inactive) with NCI/ADR-RES ovarian and 102% (inactive) with T-47D breast.
